According to the supplement of paper PMC11732987, “Enantioselective OTUD7B fragment discovery through chemoproteomics screening and high-throughput optimisation” (Communications Chemistry, 2025):

What was measured:
Assay in all cases: log2 ratio of Biotin-Ahx-Ub-VS probe labelling (fragment/DMSO); higher = less target engagement (more negative = stronger competition), active = hit call of the paper (q ≤ 0.05, log2 ratio ≤ -1)
Conditions in all cases: compound concentration: 200 uM; treatment time: 3 h
USP9X = USP9X (UniProt Q93008)
Sequence of USP9X (Q93008 whole entry, the tested form may be a part): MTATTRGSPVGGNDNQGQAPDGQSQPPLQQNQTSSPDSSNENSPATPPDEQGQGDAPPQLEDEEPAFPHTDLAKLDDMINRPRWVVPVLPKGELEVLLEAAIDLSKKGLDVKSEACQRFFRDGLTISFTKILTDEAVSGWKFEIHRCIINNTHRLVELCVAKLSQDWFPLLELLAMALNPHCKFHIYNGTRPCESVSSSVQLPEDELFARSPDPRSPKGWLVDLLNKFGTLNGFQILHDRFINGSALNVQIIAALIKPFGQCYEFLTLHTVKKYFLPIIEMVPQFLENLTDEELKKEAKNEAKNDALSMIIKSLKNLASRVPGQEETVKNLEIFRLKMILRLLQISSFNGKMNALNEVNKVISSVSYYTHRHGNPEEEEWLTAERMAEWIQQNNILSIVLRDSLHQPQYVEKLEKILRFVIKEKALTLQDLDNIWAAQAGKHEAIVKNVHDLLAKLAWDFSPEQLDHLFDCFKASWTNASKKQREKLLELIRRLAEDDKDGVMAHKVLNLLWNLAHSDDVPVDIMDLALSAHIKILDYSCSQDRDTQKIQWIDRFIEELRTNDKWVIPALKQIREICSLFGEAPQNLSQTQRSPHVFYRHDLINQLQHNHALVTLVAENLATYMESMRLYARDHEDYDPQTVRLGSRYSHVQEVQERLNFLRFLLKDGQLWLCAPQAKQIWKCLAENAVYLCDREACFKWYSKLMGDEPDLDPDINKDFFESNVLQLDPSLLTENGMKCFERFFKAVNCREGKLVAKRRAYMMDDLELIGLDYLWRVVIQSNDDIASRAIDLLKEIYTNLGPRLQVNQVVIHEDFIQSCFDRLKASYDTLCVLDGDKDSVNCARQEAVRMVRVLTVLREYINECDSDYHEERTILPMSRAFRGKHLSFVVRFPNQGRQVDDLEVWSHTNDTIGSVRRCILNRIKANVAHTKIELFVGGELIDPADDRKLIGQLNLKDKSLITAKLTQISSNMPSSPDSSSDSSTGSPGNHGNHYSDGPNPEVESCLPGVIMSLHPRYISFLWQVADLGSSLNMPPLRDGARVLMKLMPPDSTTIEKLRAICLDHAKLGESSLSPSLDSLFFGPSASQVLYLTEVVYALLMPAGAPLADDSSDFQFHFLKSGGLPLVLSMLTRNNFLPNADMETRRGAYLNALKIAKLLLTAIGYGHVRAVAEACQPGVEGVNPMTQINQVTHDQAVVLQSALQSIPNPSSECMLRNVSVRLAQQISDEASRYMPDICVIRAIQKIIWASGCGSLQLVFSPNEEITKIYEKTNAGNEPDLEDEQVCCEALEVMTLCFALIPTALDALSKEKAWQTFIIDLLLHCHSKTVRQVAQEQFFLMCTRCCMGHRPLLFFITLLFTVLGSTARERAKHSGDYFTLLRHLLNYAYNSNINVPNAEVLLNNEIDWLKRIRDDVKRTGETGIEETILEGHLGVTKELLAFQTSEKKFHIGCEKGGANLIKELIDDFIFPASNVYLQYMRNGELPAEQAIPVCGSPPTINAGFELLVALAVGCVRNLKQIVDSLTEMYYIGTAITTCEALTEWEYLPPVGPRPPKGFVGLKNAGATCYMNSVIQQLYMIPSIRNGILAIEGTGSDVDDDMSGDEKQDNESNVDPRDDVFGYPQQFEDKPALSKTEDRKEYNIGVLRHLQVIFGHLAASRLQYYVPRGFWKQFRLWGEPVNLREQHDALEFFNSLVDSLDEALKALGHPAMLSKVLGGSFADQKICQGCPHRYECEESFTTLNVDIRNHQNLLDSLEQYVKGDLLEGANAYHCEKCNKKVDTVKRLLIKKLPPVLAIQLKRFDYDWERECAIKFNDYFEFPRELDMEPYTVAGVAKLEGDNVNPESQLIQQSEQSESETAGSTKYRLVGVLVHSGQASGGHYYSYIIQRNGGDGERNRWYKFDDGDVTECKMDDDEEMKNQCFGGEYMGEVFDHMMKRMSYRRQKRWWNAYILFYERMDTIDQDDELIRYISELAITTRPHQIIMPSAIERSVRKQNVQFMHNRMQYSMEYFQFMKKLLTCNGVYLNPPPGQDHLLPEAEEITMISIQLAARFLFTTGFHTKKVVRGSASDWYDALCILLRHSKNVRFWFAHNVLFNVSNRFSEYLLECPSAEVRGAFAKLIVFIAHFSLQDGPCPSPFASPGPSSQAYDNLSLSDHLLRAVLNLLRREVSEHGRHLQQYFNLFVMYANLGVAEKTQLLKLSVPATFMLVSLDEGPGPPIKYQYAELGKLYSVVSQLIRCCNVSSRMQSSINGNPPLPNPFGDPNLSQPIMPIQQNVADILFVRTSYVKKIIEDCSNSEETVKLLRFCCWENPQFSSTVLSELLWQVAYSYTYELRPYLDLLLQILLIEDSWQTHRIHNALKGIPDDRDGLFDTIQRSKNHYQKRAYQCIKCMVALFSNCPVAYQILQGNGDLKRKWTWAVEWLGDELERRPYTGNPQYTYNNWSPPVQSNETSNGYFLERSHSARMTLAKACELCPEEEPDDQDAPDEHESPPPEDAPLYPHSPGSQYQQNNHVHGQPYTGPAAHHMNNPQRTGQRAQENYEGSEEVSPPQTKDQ
Outline: (§1)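 HEK293T lysate (495 µg per sample, in Tris/CHAPS/IGEPAL buffer with protease inhibitors) was exposed in triplicate for 3 h to fragment at 200 µM or to vehicle, then to Biotin-Ahx-Ub-VS at 0.5 µM final for 1 h. Labelled DUBs were enriched on NeutrAvidin, digested with LysC and trypsin, and analysed by diaPASEF LC-MS/MS. Spectronaut label-free quantities were normalised to the global median, and values are average log2 ratios of fragment over vehicle from an unpaired t-test. Only proteins with ≥2 unique peptides were used.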

UniProt O00487 = target: UniProt O00487
Outline: as §1

UniProt O00507 = target: UniProt O00507
Sequence of UniProt O00507 (O00507 whole entry): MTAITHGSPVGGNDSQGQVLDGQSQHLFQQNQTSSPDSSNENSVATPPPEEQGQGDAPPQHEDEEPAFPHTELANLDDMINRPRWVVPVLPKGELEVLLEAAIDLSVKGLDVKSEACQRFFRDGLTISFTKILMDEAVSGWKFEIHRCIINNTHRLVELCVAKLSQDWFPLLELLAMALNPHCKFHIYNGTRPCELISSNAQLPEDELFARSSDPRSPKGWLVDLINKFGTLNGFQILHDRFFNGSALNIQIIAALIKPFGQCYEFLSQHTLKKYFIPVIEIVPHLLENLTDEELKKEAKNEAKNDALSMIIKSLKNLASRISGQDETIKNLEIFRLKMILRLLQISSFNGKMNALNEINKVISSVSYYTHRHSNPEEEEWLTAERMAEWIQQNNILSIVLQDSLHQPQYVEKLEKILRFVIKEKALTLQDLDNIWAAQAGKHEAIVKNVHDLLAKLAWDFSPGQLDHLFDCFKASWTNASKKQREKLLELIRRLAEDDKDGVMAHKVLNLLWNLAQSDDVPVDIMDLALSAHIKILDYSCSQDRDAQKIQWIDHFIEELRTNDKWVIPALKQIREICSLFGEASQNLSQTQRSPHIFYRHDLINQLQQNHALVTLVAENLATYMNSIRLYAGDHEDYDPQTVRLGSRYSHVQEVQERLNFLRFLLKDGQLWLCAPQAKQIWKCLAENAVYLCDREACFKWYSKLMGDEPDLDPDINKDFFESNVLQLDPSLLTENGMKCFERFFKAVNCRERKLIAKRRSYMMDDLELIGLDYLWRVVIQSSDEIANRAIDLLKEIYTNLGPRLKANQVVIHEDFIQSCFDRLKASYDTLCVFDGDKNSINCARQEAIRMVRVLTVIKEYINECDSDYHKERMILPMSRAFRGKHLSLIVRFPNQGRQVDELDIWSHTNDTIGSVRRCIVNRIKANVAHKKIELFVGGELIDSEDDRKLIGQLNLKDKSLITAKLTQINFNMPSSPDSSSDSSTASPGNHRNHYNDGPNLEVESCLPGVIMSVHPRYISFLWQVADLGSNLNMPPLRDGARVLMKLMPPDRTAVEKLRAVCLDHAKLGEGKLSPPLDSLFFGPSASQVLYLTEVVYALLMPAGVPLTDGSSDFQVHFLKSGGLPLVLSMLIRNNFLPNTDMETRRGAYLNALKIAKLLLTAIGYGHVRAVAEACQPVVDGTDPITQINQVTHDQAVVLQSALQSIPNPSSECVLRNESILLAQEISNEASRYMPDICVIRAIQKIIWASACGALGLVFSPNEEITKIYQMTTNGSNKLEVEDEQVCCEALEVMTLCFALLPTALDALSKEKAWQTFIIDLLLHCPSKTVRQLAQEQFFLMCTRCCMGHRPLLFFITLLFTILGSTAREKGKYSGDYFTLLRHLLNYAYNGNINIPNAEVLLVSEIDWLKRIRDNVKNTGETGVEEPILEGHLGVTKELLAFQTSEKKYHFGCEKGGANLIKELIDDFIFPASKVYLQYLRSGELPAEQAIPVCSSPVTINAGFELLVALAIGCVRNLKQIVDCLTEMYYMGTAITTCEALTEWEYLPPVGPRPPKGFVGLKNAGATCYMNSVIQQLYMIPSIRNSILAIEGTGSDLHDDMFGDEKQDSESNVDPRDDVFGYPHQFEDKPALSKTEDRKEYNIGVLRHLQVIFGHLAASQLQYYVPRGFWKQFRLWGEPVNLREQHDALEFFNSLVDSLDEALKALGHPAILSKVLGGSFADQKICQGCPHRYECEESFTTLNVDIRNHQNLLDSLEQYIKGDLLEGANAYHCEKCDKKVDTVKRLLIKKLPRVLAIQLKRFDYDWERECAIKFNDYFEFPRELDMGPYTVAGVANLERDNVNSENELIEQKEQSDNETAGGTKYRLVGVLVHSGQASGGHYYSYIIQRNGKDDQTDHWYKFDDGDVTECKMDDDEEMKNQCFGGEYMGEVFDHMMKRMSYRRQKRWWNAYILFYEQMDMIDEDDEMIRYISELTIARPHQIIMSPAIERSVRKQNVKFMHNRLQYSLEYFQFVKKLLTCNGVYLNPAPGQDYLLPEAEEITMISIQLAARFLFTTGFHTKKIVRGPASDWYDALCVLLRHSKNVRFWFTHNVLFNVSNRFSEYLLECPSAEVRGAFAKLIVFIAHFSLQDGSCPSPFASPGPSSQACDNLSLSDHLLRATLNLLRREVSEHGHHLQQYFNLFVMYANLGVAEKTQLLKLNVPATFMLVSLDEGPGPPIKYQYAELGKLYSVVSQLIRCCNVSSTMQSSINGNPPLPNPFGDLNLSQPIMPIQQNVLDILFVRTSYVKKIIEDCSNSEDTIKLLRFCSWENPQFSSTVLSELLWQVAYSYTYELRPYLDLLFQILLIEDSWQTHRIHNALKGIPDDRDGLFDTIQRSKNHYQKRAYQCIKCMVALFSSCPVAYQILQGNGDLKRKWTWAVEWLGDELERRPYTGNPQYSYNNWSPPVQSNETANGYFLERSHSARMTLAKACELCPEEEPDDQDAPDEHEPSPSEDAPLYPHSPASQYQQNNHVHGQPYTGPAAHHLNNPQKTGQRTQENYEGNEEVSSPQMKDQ
Outline: as §1

UniProt P51784 = target: UniProt P51784
Outline: as §1

UniProt Q5T2D3 = target: T1, UniProt Q5T2D3
T1 sequence (whole entry): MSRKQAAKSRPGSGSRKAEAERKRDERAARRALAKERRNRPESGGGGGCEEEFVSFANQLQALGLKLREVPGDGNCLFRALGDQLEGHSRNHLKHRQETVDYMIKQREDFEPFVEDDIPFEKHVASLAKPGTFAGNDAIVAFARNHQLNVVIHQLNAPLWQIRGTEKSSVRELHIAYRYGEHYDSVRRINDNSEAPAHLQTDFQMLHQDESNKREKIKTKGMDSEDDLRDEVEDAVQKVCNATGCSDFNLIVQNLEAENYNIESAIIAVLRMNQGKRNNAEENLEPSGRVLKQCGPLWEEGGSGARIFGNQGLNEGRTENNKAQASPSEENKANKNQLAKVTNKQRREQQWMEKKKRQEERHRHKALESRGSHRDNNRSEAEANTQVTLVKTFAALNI
Outline: as §1

UniProt Q8TE49 = target: T2, UniProt Q8TE49
T2 sequence (whole entry): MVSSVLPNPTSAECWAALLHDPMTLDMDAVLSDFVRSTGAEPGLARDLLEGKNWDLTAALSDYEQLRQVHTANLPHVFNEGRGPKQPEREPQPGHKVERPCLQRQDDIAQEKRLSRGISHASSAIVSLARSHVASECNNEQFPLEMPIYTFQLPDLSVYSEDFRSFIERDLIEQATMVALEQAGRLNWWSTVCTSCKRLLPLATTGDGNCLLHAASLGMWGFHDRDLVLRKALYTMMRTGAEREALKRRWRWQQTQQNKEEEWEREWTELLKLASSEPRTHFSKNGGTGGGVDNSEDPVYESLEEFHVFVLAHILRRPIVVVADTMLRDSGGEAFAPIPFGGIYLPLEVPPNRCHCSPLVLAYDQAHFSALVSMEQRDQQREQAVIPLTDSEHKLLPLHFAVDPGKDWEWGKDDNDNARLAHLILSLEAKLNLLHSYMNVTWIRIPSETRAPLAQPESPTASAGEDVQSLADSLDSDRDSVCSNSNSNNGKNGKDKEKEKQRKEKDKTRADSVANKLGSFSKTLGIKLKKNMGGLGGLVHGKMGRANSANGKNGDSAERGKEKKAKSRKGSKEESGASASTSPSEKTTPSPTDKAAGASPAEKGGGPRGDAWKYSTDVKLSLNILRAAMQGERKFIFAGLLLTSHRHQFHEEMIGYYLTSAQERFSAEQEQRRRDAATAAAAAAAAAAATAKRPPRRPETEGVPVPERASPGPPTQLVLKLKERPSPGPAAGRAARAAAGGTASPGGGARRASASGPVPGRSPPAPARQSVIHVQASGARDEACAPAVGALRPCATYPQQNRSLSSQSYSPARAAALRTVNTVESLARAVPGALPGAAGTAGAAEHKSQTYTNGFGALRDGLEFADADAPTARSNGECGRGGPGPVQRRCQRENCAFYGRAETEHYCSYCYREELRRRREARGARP
Outline: as §1

UniProt Q9P2H5 = target: T3, UniProt Q9P2H5
T3 sequence (whole entry): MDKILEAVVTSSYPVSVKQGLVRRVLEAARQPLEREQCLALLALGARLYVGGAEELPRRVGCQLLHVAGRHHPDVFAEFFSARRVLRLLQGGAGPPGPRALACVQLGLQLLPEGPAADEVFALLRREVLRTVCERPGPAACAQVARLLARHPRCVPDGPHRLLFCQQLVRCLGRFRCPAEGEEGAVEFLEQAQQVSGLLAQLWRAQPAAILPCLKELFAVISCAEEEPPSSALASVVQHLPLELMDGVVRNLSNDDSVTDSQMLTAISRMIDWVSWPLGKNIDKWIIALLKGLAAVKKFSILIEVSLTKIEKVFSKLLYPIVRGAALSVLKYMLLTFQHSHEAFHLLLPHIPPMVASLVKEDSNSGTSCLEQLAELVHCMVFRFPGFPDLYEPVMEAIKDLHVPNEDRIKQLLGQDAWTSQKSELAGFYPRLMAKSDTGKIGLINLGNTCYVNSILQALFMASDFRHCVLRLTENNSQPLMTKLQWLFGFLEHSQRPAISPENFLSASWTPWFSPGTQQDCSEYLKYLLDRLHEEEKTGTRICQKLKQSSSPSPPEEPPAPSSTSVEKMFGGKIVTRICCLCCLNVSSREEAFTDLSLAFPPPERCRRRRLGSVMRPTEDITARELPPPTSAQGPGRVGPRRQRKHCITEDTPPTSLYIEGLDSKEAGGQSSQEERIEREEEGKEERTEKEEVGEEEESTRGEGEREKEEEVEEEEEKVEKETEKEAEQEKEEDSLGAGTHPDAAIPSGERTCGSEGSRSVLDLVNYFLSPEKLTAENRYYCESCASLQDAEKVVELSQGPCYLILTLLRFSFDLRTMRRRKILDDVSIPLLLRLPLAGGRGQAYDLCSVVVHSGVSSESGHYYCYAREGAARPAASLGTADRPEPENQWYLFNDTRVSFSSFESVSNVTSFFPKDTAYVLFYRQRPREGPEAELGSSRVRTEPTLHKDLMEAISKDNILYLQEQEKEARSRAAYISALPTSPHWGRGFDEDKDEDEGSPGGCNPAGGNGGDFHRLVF
Outline: as §1

UniProt Q9UGI0 = target: T4, UniProt Q9UGI0
T4 sequence (whole entry): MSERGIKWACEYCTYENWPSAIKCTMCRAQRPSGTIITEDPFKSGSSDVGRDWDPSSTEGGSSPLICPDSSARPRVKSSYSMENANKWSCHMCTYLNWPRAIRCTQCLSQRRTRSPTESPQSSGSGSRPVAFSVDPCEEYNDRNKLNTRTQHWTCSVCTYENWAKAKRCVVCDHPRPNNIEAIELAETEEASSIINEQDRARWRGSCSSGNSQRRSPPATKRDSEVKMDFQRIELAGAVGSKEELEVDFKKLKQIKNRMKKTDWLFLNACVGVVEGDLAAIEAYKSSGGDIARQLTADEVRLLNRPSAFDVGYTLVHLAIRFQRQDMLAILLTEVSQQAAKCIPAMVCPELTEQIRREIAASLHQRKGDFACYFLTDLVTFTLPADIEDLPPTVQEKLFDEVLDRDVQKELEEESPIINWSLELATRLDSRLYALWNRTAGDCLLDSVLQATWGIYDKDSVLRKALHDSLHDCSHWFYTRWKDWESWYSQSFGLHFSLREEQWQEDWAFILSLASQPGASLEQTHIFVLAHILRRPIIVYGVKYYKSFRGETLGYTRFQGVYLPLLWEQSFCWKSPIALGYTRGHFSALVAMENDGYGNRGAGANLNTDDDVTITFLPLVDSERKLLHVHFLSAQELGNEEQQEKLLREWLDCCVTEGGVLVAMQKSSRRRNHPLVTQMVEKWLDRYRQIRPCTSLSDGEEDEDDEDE
Outline: as §1

YOD1 = target: T5, YOD1 (UniProt Q5VVQ6)
T5 sequence (whole entry): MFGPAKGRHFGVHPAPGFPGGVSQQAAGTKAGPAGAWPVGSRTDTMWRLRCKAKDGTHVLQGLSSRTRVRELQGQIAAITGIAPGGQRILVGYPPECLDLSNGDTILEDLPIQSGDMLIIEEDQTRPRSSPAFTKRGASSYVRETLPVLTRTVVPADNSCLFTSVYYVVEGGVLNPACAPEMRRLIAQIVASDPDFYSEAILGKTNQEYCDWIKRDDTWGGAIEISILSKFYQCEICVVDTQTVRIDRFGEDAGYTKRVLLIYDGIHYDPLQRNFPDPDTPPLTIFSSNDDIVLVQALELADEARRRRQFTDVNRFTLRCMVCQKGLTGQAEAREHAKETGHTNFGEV
Outline: as §1

Measured: log2 ratio of Biotin-Ahx-Ub-VS probe labelling

Cc1ccn2cc(CNC(=O)CCl)nc2c1.Cl
inactive: USP9X -0.141 | UniProt O00487 -0.0788 | UniProt O00507 0.237 | UniProt P51784 -0.0387 | UniProt Q5T2D3 -0.599 | UniProt Q8TE49 -0.359 | UniProt Q9P2H5 -0.141 | UniProt Q9UGI0 -0.262 | YOD1 0.0926
